# Bioassay records as filed in PubChem BioAssay.
# PNC assembly inh = High Content Assay for Compounds that inhibit the Assembly of the Perinucleolar Compartment; PC3M PTB-GFP, PNC prevalence imaging, 16 h; stronger effect = lower value; activity change (PNC), negative = inhibition, % at 10 µM; hit rate 3.1% among 140,000; AID 2417, 2010;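 active = readout at or below -70, meaning at least 70% loss of cells showing the perinucleolar compartment, a nuclear body marking cancer cells; inconclusive = readout between -30 and a set limit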;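 note: plate controls were DMSO wells for no effect and camptothecin positive control wells for full effect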
#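 PC3M cells stably expressing PTB-GFP, 750–1000 cells/well, treated 16 h at 37 °C with compound (23 nl of library stock), in duplicate. After paraformaldehyde fixation and Hoechst stain, imaged at 20x; PNC prevalence scored by image analysis.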
# HPGD block = qHTS Assay for Inhibitors of HPGD (15-Hydroxyprostaglandin Dehydrogenase). purified HPGD, NADH fluorescence kinetic, PGE2 substrate. AID 894, 2007. Potency, µM, inactives show top-dose activity change, negative = inhibition, hits mostly inhibitors. 15-hydroxyprostaglandin dehydrogenase [NAD(+)] (Homo sapiens), P15428. hit rate 4.3% among 150,000; active = well fitted inhibition curve with a large enough effect, not every such curve was filed as active; inconclusive = small, poorly fitted or top-dose-only effect, or another doubt; inactive = no such curve, though single readings can be large or run the other way; note: potency is the fitted concentration of half-maximal effect
#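 NADH formation kinetics: reaction with 30 uM PGE2 and 1 mM NAD+ (final), 20 nM enzyme, Tris-HCl pH 8 with Tween 20, after 15 min compound preincubation at room temperature. Fluorescence change, last versus first of five reads.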
# GLA inh pH 4.5 = qHTS Assay for Inhibitors of Human alpha-Galactosidase at pH 4.5. Alpha-galactosidase A (Homo sapiens), P06280. purified enzyme, 4-MU-alpha-Gal fluorescence, pH 4.5. activity change, negative = inhibition, % at 105 µM. 230,000 tested, under 10 active. AID 1467, 2008;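 note: 0% = full activity with enzyme and -100% = basal without enzyme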
# aGal spleen mod = qHTS Assay for Inhibitors and Activators of Human alpha-Galactosidase From Spleen Homogenate | Alpha-galactosidase A (Homo sapiens), P06280 | human spleen homogenate, 4MU-alpha-Gal fluorescence, 40 min | Potency, µM (series often up to 80 µM), inactives show at the top dose activity change, negative = inhibition, actives largely listed as inhibitors | hit rate 0.008% among 240,000 | AID 2107, 2009;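 note: potency is the fitted concentration of half-maximal effect; 0% = enzyme with vehicle and -100% = no enzyme basal signal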
#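 Inhibition or activation of alpha-galactosidase in human spleen homogenate is scored by 4-MU fluorescence after 40 min at 37C, pH 5.0, with 1 mM substrate. AC50s come from concentration-response fitted to the Hill equation.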
# ALDH1A1 block = qHTS Assay for Inhibitors of Aldehyde Dehydrogenase 1 (ALDH1A1); Purified ALDH1A1, NADH fluorescence, propionaldehyde substrate; Potency, µM (highest dose often 75.3 µM), without a hit: top-dose activity, negative = inhibition, hits mostly inhibitors; hit rate 7.3% among 220,000; active = well fitted inhibition curve with a large enough effect, not every such curve was filed as active; inconclusive = small, poorly fitted or top-dose-only effect, or another doubt; inactive = no such curve, though single readings can be large or run the other way;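 note: potency is the fitted concentration of half-maximal effect; plate controls were no enzyme wells and a reference inhibitor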
# ALOX12 inhib = qHTS Assay for Inhibitors of 12-hLO (12-human lipoxygenase) | Polyunsaturated fatty acid lipoxygenase ALOX12 (Homo sapiens), P18054 | purified 12-hLO, xylenol orange hydroperoxide absorbance | Potency, µM (highest dose often 57.1 µM), without a hit: top-dose activity change, negative = inhibition, actives largely listed as inhibitors | hit rate 0.12% among 150,000; note: potency is the fitted concentration of half-maximal effect; nearly all actives have a fitted effect of over 55% in size
# Target sequence (P18054 whole entry, looked up): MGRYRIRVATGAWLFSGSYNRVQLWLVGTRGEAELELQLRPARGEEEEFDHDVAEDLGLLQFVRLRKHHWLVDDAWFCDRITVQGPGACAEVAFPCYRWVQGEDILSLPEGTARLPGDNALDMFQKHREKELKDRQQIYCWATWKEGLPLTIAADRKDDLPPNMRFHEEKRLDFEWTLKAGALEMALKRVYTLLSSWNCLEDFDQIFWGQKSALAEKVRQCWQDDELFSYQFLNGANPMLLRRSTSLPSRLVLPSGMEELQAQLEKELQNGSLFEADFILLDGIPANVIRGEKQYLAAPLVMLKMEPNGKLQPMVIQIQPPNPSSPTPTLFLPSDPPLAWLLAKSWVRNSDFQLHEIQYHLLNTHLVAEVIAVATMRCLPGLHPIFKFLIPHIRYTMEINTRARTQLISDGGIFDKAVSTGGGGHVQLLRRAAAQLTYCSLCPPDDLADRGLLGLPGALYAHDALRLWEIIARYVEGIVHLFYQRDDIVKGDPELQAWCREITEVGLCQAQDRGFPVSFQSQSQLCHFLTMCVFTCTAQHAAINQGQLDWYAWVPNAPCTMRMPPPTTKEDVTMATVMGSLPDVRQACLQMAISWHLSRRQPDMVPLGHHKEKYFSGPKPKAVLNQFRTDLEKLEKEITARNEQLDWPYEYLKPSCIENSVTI
#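 Lipoxygenase turnover measured by absorbance at 573 and 405 nm after Fe-XO development. Human 12hLO 150 nM, arachidonate 40 uM, pH 7.0 Hepes buffer with detergent; 15 min compound preincubation, 30 min reaction.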
# Active calls of the source: *; ? = inconclusive; nt = no result shown; [ ] = dose if it differs, or a comment. Rows were chosen to be rich in hits. Some 10% of all compounds tested hit in one or more screens of this group. Unless noted, calls come from the whole dose curve; as a rule, active = well fitted curve in the direction sought with a large enough effect; inconclusive = small, poorly fitted or top-dose-only effect, or another doubt; inactive = no such curve, though single readings can be large; an effect the other way counts as inactive or inconclusive. Unless noted, % is set by controls: 0 for no effect and ±100 for the full control effect.
SMILES,PNC assembly inh,HPGD block,GLA inh pH 4.5,aGal spleen mod,ALDH1A1 block,ALOX12 inhib
C=CCNc1cnn(CC(C)=O)c(=O)c1Br,-1,-8%,8,-5%,10%,0%
Cc1cc(C(=O)N/N=C/c2cn[nH]c2-c2ccccc2)cs1,-114*,-8%,-6,-6%,0%,-2%
Fc1ccc(Oc2ccc3nnc(C(F)(F)F)n3n2)cc1,nt,nt,-2,7%,?,nt
CCc1[nH]nc2c1C(c1cccc(OC(=O)N3CCOCC3)c1)C(C#N)=C(N)O2 (stereo not drawn),?,-12%,-1,7%,?,1%
Cc1onc(-c2c(F)cccc2Cl)c1C(=O)OCN1C(=O)c2ccccc2C1=O,-21,1.4µM*,-4,-4%,3%,-9%
CCCOc1ccc(C(=O)NC(C)C(=O)O)cc1 (stereo not drawn),-106*,-9%,3,4%,9%,-10%
CC(C)(C)C1CCC(=NNS(=O)(=O)c2ccc(Br)cc2)CC1 (stereo not drawn),-20,-5%,-6,-1%,1.4µM*,3%
CCSc1nc(=S)cc(C)[nH]1,nt,nt,-1,5%,28µM*,nt
CCOc1ccc(NC(=O)NCc2ccco2)cc1,nt,nt,-9,2%,6%,nt
CNC[C@H](O)[C@H](O)[C@H](O)[C@H](O)CO,nt,-2%,2,20%[29.1 µM],-4%[20.9 µM],-1%[25.6 µM]
COc1ccc(-n2c(SCC(=O)N3CCCCC3C)nnc2-c2cccnc2)cc1 (stereo not drawn),2,20µM*,5,-5%,10µM*,1%
CC(C)C1Nc2ccc(S(N)(=O)=O)cc2C2C=CCC21 (stereo not drawn),?,-27%,-2,0%,20µM*,-25%
Cc1ccc2c(c1)nnn2C1CCN(C(=O)C2CCCCC2)CC1,?,-5%,-2,-6%,7.9µM*,-4%
O=C(NCCc1c[nH]c2ccccc12)c1ccccc1O,nt,nt,nt,-9%,nt,nt
COc1ccc(C(=O)Nc2sc(C(=O)N(C)C)c(C)c2C#N)cc1[N+](=O)[O-],34,-26%,-8,3%,?,-5%
O=C1C=CC2=C3c4cc(O)c(O)cc4CC3(O)COC2=C1O (stereo not drawn),nt,25µM*,-14,-18%,?,?
O=C(CSc1nnc(-c2ccc(F)cc2)o1)Nc1ccc(S(=O)(=O)N2CCCC2)cc1,4,-10%,4,-1%,16µM*,-4%
S=c1[nH]nc(COc2ccc3ccccc3c2)o1,-27,-20%,5,2%,3.5µM*,0%
CC1=C/C(=N\NC(=S)Nc2cccnc2)CC(C)(C)C1,nt,nt,-1,-5%,12µM*,nt
CCC(CC)=NNc1cccc([N+](=O)[O-])c1,-21,?,8,7%,28µM*,?
CC(C)NC(=O)CC(=O)NN=C1CCCCC1,nt,nt,7,-3%,-7%,nt
CCCCC(c1nnnn1CC1CCCO1)N1CCN(Cc2ccccc2)CC1 (stereo not drawn),-100*,-11%,-1,-3%,?,2%
Cc1cc(C)c(NC(=O)/C=C\C(=O)O)c([N+](=O)[O-])c1,5,22µM*,0,-4%,10µM*,2%
CCCN1C(=O)/C(=C/c2ccncc2)SC1=S,?,-13%,5,-1%,10µM*,-1%
COc1cc(C)nc(N2CCCC(C(=O)Nc3cccc(Cl)c3Cl)C2)n1 (stereo not drawn),-87*,-10%,-3,8%,6%,-1%
SMILES,PNC assembly inh,HPGD block,GLA inh pH 4.5,aGal spleen mod,ALDH1A1 block,ALOX12 inhib
CCOc1cc(C=O)cc(Br)c1OCC(=O)NCCc1ccccc1,nt,nt,2,-2%,6.3µM*,nt
O=c1c([N+](=O)[O-])cc(C(F)(F)F)cn1Cc1c(Cl)cccc1Cl,-21,-12%,-3,5%,10%,0%
N#Cc1cccc(NC(=O)N2CC[C@@]3(CCCN(S(=O)(=O)c4ccccc4)C3)C2)c1,nt,-6%,nt,20%,-1%,-5%
O=C(O)c1ccccc1C(=O)Nc1ccc(Br)c2cccnc12,nt,nt,9,-1%,-3%,nt
O=C(NCc1ccco1)C1CC(=O)N(CCc2ccccc2)C1 (stereo not drawn),40,-8%,-8,13%,22µM*,-4%
COc1ccccc1CC(=O)NCc1ccc2c(c1)OCO2,-23,14µM*,0,9%,?,-5%
O=C(N/N=C/c1cc(Cl)ccc1O)c1ccncc1,nt,nt,2,9%,nt,nt
CC(Oc1ccc(F)cc1)C(=O)Nc1ccc2ccccc2c1 (stereo not drawn),23,-17%,-4,8%,-3%,-3%
CCOC(=O)CCc1c(C(=O)OCC)[nH]c(CC)c1C(=O)OCc1ccccc1,nt,nt,-14,-4%,nt,nt
Cc1cccc(C(=O)NC(=S)NNC(=O)Cc2ccccc2)c1,?,-18%,-4,-8%,?,-3%
Cc1nn(C)c(Oc2ccccc2)c1CCNS(=O)(=O)c1ccc(Cl)cc1,22,-2%,-8,2%,?,0%
COC(=O)c1ccc(-c2nc3cc(Cl)c(N)cc3s2)cc1,?,-20%,-1,10%,10%,6%
COc1ccc(C(OCC2CO2)c2ccc(OC)cc2)cc1 (stereo not drawn),nt,nt,6,-1%,5%,nt
COC(=O)CCC(=O)COc1ccc(OC)cc1C#N,1,nt,0,-8%,-5%,-2%
O=C(O)c1[nH]c(=O)[nH]c(=O)c1CN1CCCCC1,nt,-10%,nt,nt,9%[13.5 µM],-3%[11.4 µM]
CCN(CCN(C)C)C(=O)c1ccc2c(c1NCCO)C(=O)c1ccccc1C2=O,nt,nt,1,1%,14µM*,nt
CCOc1ccc(NC(=O)Cn2nnc(-c3ccccc3NC(=O)CC)n2)cc1,-84*,-13%,1,-7%,-4%,-1%
C/C(CC(=O)Nc1ccccn1)=N\NC(=O)c1ccc2ccccc2c1,?,-16%,2,1%,5.6µM*,-1%
CCOC(=O)N1CCc2c(sc(N)c2C#N)C1,nt,nt,6,-2%,nt,nt
Cc1nc(N2CCC3(CC2)OCCO3)c2nnn(Cc3ccccc3F)c2n1,28,-25%,-4,3%,?,-6%
CSc1nsc(SC)c1C(=O)NCCNS(=O)(=O)c1ccc(C)cc1,?,20µM*,-13,3%,25µM*,?
NC(C(=O)O)c1cc(O)c(Cl)c(O)c1 (stereo not drawn),nt,nt,nt,1%,14%,nt
